# The supplement of paper PMC6555819
# Test system: RARa homodimer (NR concentration 270 nM)
# Experiment: PBM binding z-score (relative to random genomic background probes); higher = stronger binding; sequences stand for … in GC…GCGATTGACAGCGTAGAATGAAGG
# In short: (§1)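 Custom Agilent 4×180K protein-binding microarrays carried double-stranded probes. Their 34-nt variable regions held direct-repeat seeds, single-nucleotide variants, half-site ablations and random human genomic background sequences. Arrays were incubated 1 h with ligand-free nuclear receptor dimers in PBS pH 7.4, 2% milk, 0.02% Triton X-100, 1 mM DTT, 0.2 mg/mL BSA and 0.4 mg/ml salmon testes DNA. Antibodies against each partner (one per run) detected binding, and scanned fluorescence was regression-normalized. Binding z-scores use random background probes as reference.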
row,Sequence,PBM binding z-score
1,GGAACGATGGCAAAGTTGATAGCATCTGTCGACG,-1.19
2,CCTATTAGTTGACCATAAGGGCAACCAAAGCTCG,2.44
3,TCATATAGGTAAATGCTAGCTGAAAGTCCGATCT,0.642
4,GCTAGCAGGCCATTTGGGTCACTCATTGACGGGC,-0.74
5,GGAACGGGGGCAAAGTTGATAGCATCTGTCGACG,0.888
6,TTACCAAGGTGAGCTGAGGTCGTTGGTCCAACTC,-1.02
7,CCTTGGAGGACAGAAGGTCAGAGCTGTCCGCTTT,0.737
8,CGATCTAGGTCAGAACAGGACAGTGAAGGATGAT,0.466
9,TAGCCTAGGTCATGCGCGCCAGTATAGTGTCGGC,-0.473
10,GCTGCTAGGTCAGCTTGGTCAGCTAACGGGTACG,-0.683
11,ACTATTAGTTTAGACGAGGGCAACCGATAGGTTG,1.02
12,TCTTGTAGATCAGCAGGAGGTTAAGAAAGATCGA,-0.978
13,GCTAGCAGGCCATTGGGGTCACTCAATGACGGGC,-0.69
14,ACAGACAGGTGAAGAAGGTAACTCAGGCTATCAT,0.349
15,TCTTGTAGATCACAGGTTAAGAAAGCCGAAGCCT,-0.789
16,CCTAGTTGGTCAAGGTCACACACGCTATAGGTAC,4.38
17,TAGCCTAGGTCATTCAGGGTCCAGTATAGAAAGC,-0.0201
18,CAAACTAGGTCAGGAGGTCAAAGTCCGCTTCCCG,1.8

# Test system: RARb:RXRa (NR concentration 270 nM, RXRa partner concentration 90 nM)
# Experiment: as above
# In short: as §1
row,Sequence,PBM binding z-score
1,CCTACTGGGCCATTCAGAGGTCAGTGATCATATG,2.77
2,CCTCGGAGGACAACAGGAGGTTAGAGCTGCCAGA,1.32
3,TGAATCAGGTTAAAGATCAGGGAACGTGGCGTCG,0.993
4,CGTCCATGGTCAGCAGGTCAGTGAAAGCGACGTG,2.28
5,GCGACTGGGGCCAAGCAGGTTACCATAAGGTTGG,1.14
6,CTGGAAAGGTCGGTTGAGGTGAGTATACGGATAA,2.89
7,TCATATAGGTAAAGGTCAAAGTCGAACGATATGA,5.17
8,ACAGACAGGTGATGGAGGTAACTCAGGCTATCAT,0.173
9,TTACCAAGGTGAGCTGAGGACGTTGATCCAACTC,1.05
10,TCTAGTTGGTCAAAGGTCACACACTCGAAATGCG,5.09
11,ACTAGCAGGCCAAGGGTAACTCAAGATTAGTCCG,0.971
12,CGTCCCAGGTCAAAGGTCAGTGAAGAGATGACGG,5.7
13,GCGACTAGGGCAAAGCAGGTTACCATAAGGTTGG,1.1
14,ATCTCTAGGCAACCAAGTTCAGTGAATGCCGAAC,0.951
15,GCATATAGGAAATACAAGGTGAAAGTCCGATTGT,0.29
16,ATCTCTAGGTAACCAAGTTCAGTTAATGCCGAAC,1.18
17,GCGACTGGGGCAAAGCAGGGTACCATAAGGTTGG,0.894
18,CTACCAAGGTGAACAAGGTTGTTGATTACTATTC,1.57
19,CCTGCTAGGTCAATTGTCAGCTAAAGCAGCTCGC,3.53
20,GCTCGGAGGACAAGGTCATAGCTTTGTCCGTAGA,3.79

row,Sequence,PBM binding z-score
1,ACTCGGAGGAAAAAGGTCAGAGCTACGCCAGTGA,3.88
2,TCTCGGAGGACACGAAGGTCAGAGCGTTCCAGAG,3.4
3,GGAACGATGGCAAAGTTGATAGCATCTGTCGACG,-0.325
4,CCTATTAGTTGACCATAAGGGCAACCAAAGCTCG,1.62
5,TCATATAGGTAAATGCTAGCTGAAAGTCCGATCT,0.242
6,GCTAGCAGGCCATTTGGGTCACTCATTGACGGGC,1.26
7,GGAACGGGGGCAAAGTTGATAGCATCTGTCGACG,3.27
8,TTACCAAGGTGAGCTGAGGTCGTTGGTCCAACTC,1.72
9,CCTTGGAGGACAGAAGGTCAGAGCTGTCCGCTTT,3.29
10,CGATCTAGGTCAGAACAGGACAGTGAAGGATGAT,2.66
11,TAGCCTAGGTCATGCGCGCCAGTATAGTGTCGGC,3.74
12,GCTGCTAGGTCAGCTTGGTCAGCTAACGGGTACG,3.29
13,ACTATTAGTTTAGACGAGGGCAACCGATAGGTTG,1.25
14,TCTTGTAGATCAGCAGGAGGTTAAGAAAGATCGA,0.468
15,GCTAGCAGGCCATTGGGGTCACTCAATGACGGGC,3.01
16,ACAGACAGGTGAAGAAGGTAACTCAGGCTATCAT,0.709
17,TCTTGTAGATCACAGGTTAAGAAAGCCGAAGCCT,0.464
18,CCTAGTTGGTCAAGGTCACACACGCTATAGGTAC,4.17
19,TAGCCTAGGTCATTCAGGGTCCAGTATAGAAAGC,3.77
20,CAAACTAGGTCAGGAGGTCAAAGTCCGCTTCCCG,4.92
